This is a sample that favours compounds with a hit; in the whole collection about 2.2% have one here.
LDHA block = inhibitors of human lactate dehydrogenase A; purified LDHA, NADH/diaphorase-resazurin fluorescence; hits give low values; P00338; activity change, % (values are at about 110 or 230 µM); 480,000 compounds, 0.15% hits; in the data active = activity change below about -30%; inconclusive = mostly about -25% to -30%;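 also: plate controls were DMSO wells for no effect and wells without enzyme for full effect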
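Human LDH5 (2 nM) was incubated with 0.06 mM NADH and 0.2 mM pyruvate for 5 min at room temperature in Tris pH 7.4. Remaining NADH was coupled through diaphorase/resazurin, and resorufin fluorescence was read at 0 and 20 min.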
S2 tox = reduces viability in counter-screen for ATXN expression inhibitors; S2 cells (HEK-293 line with an ATXN2-luciferase reporter) viability, CellTiter-Fluor protease fluorescence, 24 h; Potency, µM (doses to about 56.7 µM), hits mostly cytotoxic; 400,000 compounds, 0.49% hits; AID 651635; also: potency is read from the fitted curve at half-maximal effect; nearly all actives have a fitted effect of over 40% in size
HepG2 viability = HepG2 cytotoxicity, counter-screen for TGF-b inhibitors; HepG2 CAGA-GFP viability, ATP luminescence, 18 h; Potency, µM (top dose mostly 46.1 µM), without a hit: at the highest dose activity change, negative = cytotoxicity, usual class: cytotoxic; 410,000 compounds, 0.76% hits; AID 588856; also: potency is read from the fitted curve at half-maximal effect
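HepG2 CAGA-GFP cells (1000/well, DMEM with 1% FBS) received compound, then TGF-beta at 500 pg/mL final, and were incubated 18 hours at 37 degrees C. Viability was read by CellTiter-Glo luminescence. Media-only wells were set as complete cell-killing and DMSO as no toxicity.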
TGFb inhibitor = TGF-b pathway inhibition. HepG2 CAGA-GFP TGF-b/SMAD3 reporter, GFP fluorescence, 18 h; TGF-beta stimulated, 500 pg/mL final. Potency, µM (doses to about 46.1 µM), inactives show at the top dose activity, negative = inhibition, hits mostly inhibitors. 410,000 compounds, 1.2% hits; also: potency is read from the fitted curve at half-maximal effect; % is scaled to controls: 0 for no effect and ±100 for the full control effect; nearly all actives have a fitted effect of over 65% in size
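Inhibition of TGF-beta-driven CAGA-GFP reporter expression in HEPG2 cells is measured by cellular GFP fluorescence after 18 h stimulation with 500 pg/mL recombinant TGF-beta in 1% FBS medium at 37 degrees C.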
ATXN2 expr inh = ATXN2 expression inhibition; HEK-293 ATXN2-luciferase reporter, luminescence, 24 h; Potency, µM (top dose mostly 57 µM), for inactives: top-dose activity change, negative = inhibition, hits mostly inhibitors; 360,000 compounds, 0.72% hits; also: potency is read from the fitted curve at half-maximal effect; % is scaled to controls: 0 for no effect and ±100 for the full control effect; nearly all actives have a fitted effect of over 55% in size
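ATXN2-luciferase reporter cells (luciferase flanked by upstream and downstream ATXN2 gene portions) were treated 24 h at 37 °C with compounds at up to 57 uM. SteadyGlo luminescence gave expression; GF-AFC fluorescence gave viability.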
IDH1 R132H inh = human IDH1 R132H inhibition | IDH1-R132H enzyme, NADPH consumption, diaphorase/resazurin fluorescence | Potency, µM (doses to about 76.6 µM), without a hit: at the highest dose activity change, negative = inhibition, hits mostly inhibitors | 390,000 compounds, 0.093% hits | AID 602179; also: potency is read from the fitted curve at half-maximal effect; % is scaled to controls: 0 for no effect and ±100 for the full control effect; nearly all actives have a fitted effect of over 65% in size
Target sequence (O75874 whole entry R132H, stated change not applied): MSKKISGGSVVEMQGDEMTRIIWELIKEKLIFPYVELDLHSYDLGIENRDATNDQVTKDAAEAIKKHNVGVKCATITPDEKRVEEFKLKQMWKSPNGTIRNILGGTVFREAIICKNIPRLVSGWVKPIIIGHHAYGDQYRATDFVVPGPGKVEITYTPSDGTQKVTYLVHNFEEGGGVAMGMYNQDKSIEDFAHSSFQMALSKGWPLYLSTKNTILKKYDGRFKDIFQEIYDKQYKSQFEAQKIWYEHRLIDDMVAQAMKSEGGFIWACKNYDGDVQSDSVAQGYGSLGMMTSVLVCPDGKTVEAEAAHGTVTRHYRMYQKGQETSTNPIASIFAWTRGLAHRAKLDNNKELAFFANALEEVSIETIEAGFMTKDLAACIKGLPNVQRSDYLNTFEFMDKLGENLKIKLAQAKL
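IDH1-R132H (0.5 ug/mL) preincubated 30 min with compound, then NADPH (0.016 mM) and alpha-KG (2 mM) added; 80 min at RT, pH 7.5. Remaining NADPH coupled via diaphorase/resazurin to fluorescence (540/590 nm); concentration-response curves normalized to no-enzyme control.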
An asterisk follows results filed as active; ! = not confirmed by another sample. Unless noted, calls follow the shape of the dose curve; as a rule, active = well fitted curve in the direction sought with a large enough effect; inconclusive = small, poorly fitted or top-dose-only effect, or another doubt; inactive = no such curve, though single readings can be large; an effect the other way counts as inactive or inconclusive.

What do the screens show for `O=C(/C=C/c1ccc(F)cc1)Nc1ccc2[nH]c(=O)[nH]c2c1`?
LDHA block: -4; S2 tox: inactive; HepG2 viability: -1%; TGFb inhibitor: 5%; ATXN2 expr inh: 3%; IDH1 R132H inh: -11%

How did COC(=O)c1ccc(NC(=O)c2cc(=O)c3cc(C)ccc3o2)cc1 do in these assays?
LDHA block: 3

How did C[C@H]1CN([C@@H](C)CO)S(=O)(=O)c2ccc(C3=CCCC3)cc2O[C@@H]1CN(C)C(=O)C1CCCCC1 do in these assays?
LDHA block: -1; S2 tox: 20µM*; HepG2 viability: -38%; TGFb inhibitor: inconclusive; ATXN2 expr inh: inconclusive; IDH1 R132H inh: inconclusive

How did CNc1ncnc2c1ncn2[C@@H]1O[C@H](CO)[C@@H](O)[C@H]1O do in these assays?
LDHA block: -4; S2 tox: inactive; HepG2 viability: 6%; TGFb inhibitor: inconclusive; ATXN2 expr inh: 63%; IDH1 R132H inh: 11%

Results for O=C(c1ccc(F)cc1)N1CCC(C(=O)N(Cc2ccccc2)c2ccccc2)CC1 ?
LDHA block: -5; S2 tox: inactive; HepG2 viability: -31%; TGFb inhibitor: -29%; IDH1 R132H inh: -13%

What do the screens show for `O=C1Nc2ccc(Br)cc2C1(O)c1ccccc1` (centres undefined)?
LDHA block: 1; S2 tox: inactive; HepG2 viability: 0%; TGFb inhibitor: -6%; ATXN2 expr inh: 9%; IDH1 R132H inh: 8%

Results for Cc1ccc(C2=NN(C(=O)CCl)C(c3cccs3)C2)o1 (centres undefined) ?
LDHA block: 0; HepG2 viability: 8.9µM*; TGFb inhibitor: 8.9µM*; ATXN2 expr inh: 7.5µM*; IDH1 R132H inh: 3%

Results for CN(Cc1ccccc1)C(=O)c1ccc(CSc2nc3cccnc3n2Cc2ccccc2F)cc1 ?
LDHA block: -15; HepG2 viability: 13µM*; TGFb inhibitor: inconclusive; ATXN2 expr inh: inconclusive; IDH1 R132H inh: inconclusive

What do the screens show for `Cc1ccccc1CN1C(=O)c2ccccc2Sc2ccc(C(=O)NCCN3CCOCC3)cc21`?
LDHA block: 1; S2 tox: inactive; HepG2 viability: -14%; TGFb inhibitor: -21%; ATXN2 expr inh: -26%; IDH1 R132H inh: 5%

How did O=C(CSc1ncccn1)Nc1cccc(S(=O)(=O)N2CCOCC2)c1 do in these assays?
LDHA block: -1; S2 tox: inactive; HepG2 viability: -7%; TGFb inhibitor: -17%; ATXN2 expr inh: 5%; IDH1 R132H inh: 3%

Results for CC(=O)Nc1ccc(C(=O)N/N=C/c2cc(Br)cc(Br)c2O)cc1 ?
LDHA block: -11; S2 tox: inactive; HepG2 viability: -112%; TGFb inhibitor: inconclusive; ATXN2 expr inh: 25µM*; IDH1 R132H inh: -2%

Results for C(=NN=C1c2ccccc2-c2ccccc21)c1c[nH]c2ccccc12 ?
LDHA block: -1; S2 tox: 19µM*; HepG2 viability: 7%; TGFb inhibitor: inconclusive; ATXN2 expr inh: 0%; IDH1 R132H inh: 6%

What do the screens show for `CC(C)(C)c1ccc(Cn2c(=N)n(CC(O)c3ccco3)c3ccccc32)cc1` (centres undefined)?
LDHA block: -1; S2 tox: 21µM*; HepG2 viability: -80%; TGFb inhibitor: 16µM*; ATXN2 expr inh: inconclusive; IDH1 R132H inh: 0%

How did CNC(=O)CCc1ccc(C)cc1 do in these assays?
LDHA block: 3

Results for COc1ccc(NS(=O)(=O)c2cc(NC(=O)c3cccc(-n4cccc4)c3)ccc2OC)cc1 ?
LDHA block: -8

What do the screens show for `O=C(Nc1ccccc1N1CCOCC1)[C@@H]1O[C@H](CO)[C@H](O)[C@H](O)[C@H]1O`?
LDHA block: 1; S2 tox: inactive; HepG2 viability: -3%; TGFb inhibitor: -3%; ATXN2 expr inh: -2%

How did COc1ccc(S(=O)(=O)N2CCN(CC(=O)Nc3c(C)n[nH]c3C)CC2)cc1OC do in these assays?
LDHA block: -36*; S2 tox: inactive; HepG2 viability: -8%; TGFb inhibitor: 12%; ATXN2 expr inh: -14%; IDH1 R132H inh: 3%

Source: PubChem BioAssay (National Center for Advancing Translational Sciences (NCATS))
